Screening results: PubChem BioAssay, Johns Hopkins Ion Channel Center
The list is not random: actives were taken first. Their share in the collection is about 2.3%.
TMEM16A inh: blocks the mouse calcium-activated chloride channel TMEM16A | Q8BHY3 | HEK293 TMEM16A/YFP iodide influx fluorescence, ionomycin | normalized B-score (activity score, 25-100; higher = stronger inhibition) at 10 µM | 1.2% of 310,000 active;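 active means ratio plate-corrected score three or more library SD toward inhibition, starting fluorescence score within five deviations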;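 further: score derived from kinetic fluorescence span divided by baseline fluorescence per well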
CHT inh: inhibitors of human choline transporter CHT; Q9GZV3; CHT-expressing cells, membrane potential dye, choline response; stronger effect = lower value; B-score at 10 µM; 0.86% of 310,000 active;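 active means B-score over 3 SD under the library average, and starting fluorescence ratio not unusually high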;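 further: choline stimulus applied at its EC90 after an EC20 pre-addition; B-score computed on integrated fluorescence ratio after choline addition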
CHT allo act: human CHT allosteric activation; Q9GZV3; CHT-expressing cells, membrane potential dye, choline EC20; stronger effect = higher value; LV-AA mutant CHT in HEK293 cells; B-score at 10 µM; 0.49% of 310,000 active;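 active means initial fluorescence not abnormally high and integrated response B-score, plate-corrected, over 3 SD above library mean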
TMEM16A act: mouse TMEM16A channel activation, primary screen; Q8BHY3; HEK293 TMEM16A/YFP-H148Q/I152L, iodide quench fluorescence; stronger effect = lower value; B-score at 10 µM; 0.3% of 340,000 active; AID 623877;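 active means fluorescence-ratio B-score plate-corrected deviation score at least 3 library SD below zero, with starting fluorescence score within 5 deviations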;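 further: channel opened by trigger with iodide after compound preincubation; score built on the fluorescence ratio of max minus min over baseline; more negative score means more quench and so TMEM16A activation or potentiation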
Hits are given with their value; n = inactive; x = no result shown.

SMILES | TMEM16A inh | CHT inh | CHT allo act | TMEM16A act
COc1cc2nc(CN3CCN(S(=O)(=O)c4ccc(Cl)cc4)CC3)[nH]c(=O)c2cc1OC | n | n | n | -38.6
COc1ccc(C(=O)Nc2ccc(S(=O)(=O)Nc3cc(C)nc(C)n3)cc2)cc1OC | n | n | n | -6.7
COC(=O)c1ccc(COC(=O)c2[nH]c(C)c(C(C)=O)c2C)o1 | 100 | n | n | n
Cc1ccc2cc(C#N)c(N3CCCN(C(=O)C4CCCO4)CC3)nc2c1C (configuration not stated) | n | -6.12 | n | n
CCSc1nnc(COc2ccccc2)n1CC | n | n | n | n
Cc1nc2nc(N)nn2c(C)c1C/C=C/c1ccccc1 | n | n | n | -37
CCC1(C(=O)OC)NC(c2ccco2)C2C(=O)N(c3ccccc3)C(=O)C21 (configuration not stated) | n | n | n | -4.77
CCc1ccc(/C=C2\SC(=S)N(CCCC(=O)Nc3ccc(C(=O)O)cc3)C2=O)cc1 | 100 | n | n | n
CN(CCOc1ccc(Cl)cc1)C(=O)c1cccc(S(=O)(=O)N2CCN(c3ccc(F)cc3)CC2)c1 | x | x | x | n
CCN(CC(=O)Nc1c(F)cccc1F)C(=O)CCCc1cccs1 | x | x | x | -39
O=C(NNC(=S)NC(=O)c1cccc([N+](=O)[O-])c1)c1ccc(Br)cc1 | 100 | n | n | n
Cc1cc[n+](-c2[nH]c(=O)sc2/C=N/NC([S-])=Nc2ccccc2)cc1 | n | n | n | -5.05
CCOC(=O)C1(CCc2ccccc2)CCN(Cc2cccc3nccnc23)CC1 | n | -12 | n | n
O=S(=O)(N1CCCCC1)N1CCN(c2cc(Cl)ccc2Cl)CC1 | n | n | n | -8
CC(C)NC(=O)N(C)C[C@@H]1Oc2c(NC(=O)Nc3ccccc3)cccc2C(=O)N([C@H](C)CO)C[C@H]1C | x | x | x | n
CCOC(=O)Nc1ccc2c(c1)N(C(=O)CCN(CC)CC)c1ccccc1S2=O (configuration not stated) | n | n | n | n
Oc1ccccc1Nc1nc(NCc2ccccc2)c2ccccc2n1 | 100 | n | n | n
CCSc1nnc(SCC(=O)c2c(N)n(C)c(=O)n(C)c2=O)s1 | x | x | x | n
Cc1nc2nc(-c3ccccc3)cc(=O)n2[nH]1 | n | n | n | n
CCOc1ccc2c(c1)s/c(=N\S(=O)(=O)c1ccc(OC)cc1)n2C(F)F | 25 | n | n | n
CSc1ccccc1NC(=O)CN(C)Cc1ccc(Br)cc1 | n | n | n | n
Cc1c(/C=N/NC(=O)C(NC(=O)c2ccc3c(c2)OCO3)C(C)C)c2ccccc2n1C (configuration not stated) | n | n | n | -5.7
Cc1[nH]n(-c2ccc([N+](=O)[O-])cc2)c(=O)c1C=NCCc1ccc(S(N)(=O)=O)cc1 | n | n | n | n
COC(=O)C1=C(C)N(Cc2ccccc2)C(=NCc2ccccc2)N[C@H]1c1ccccc1 | x | x | x | n
Cc1nc(N2CCN(C(=O)c3ccco3)CC2)c(C#N)c2c1CCCC2 | n | n | n | n
SMILES | TMEM16A inh | CHT inh | CHT allo act | TMEM16A act
O=C(Nc1ncc(S(=O)(=O)c2ccc([N+](=O)[O-])cc2)s1)c1cccc2ccccc12 | 25 | n | n | -5.3
CN(C)c1ccc(-c2noc(C3CCN(C(=O)Nc4ccc(Cl)cc4)CC3)n2)cc1 | n | n | n | -4.6
Cc1ccc2oc(=O)cc(CN3CCC(C)CC3)c2c1 | n | n | n | n
C=CCN1C(=O)/C(=C\c2ccc(Cl)cc2)N=C1SCC(=O)NCCC | n | n | n | -26.8
CCOC(=O)c1cnc(-n2nc(C)cc2C)nc1NCc1ccccc1 | 100 | n | n | n
O=S(=O)(c1ccc(Cl)cc1)N1CCN(S(=O)(=O)N2CCCCCC2)CC1 | n | n | n | n
O=c1oc2ccccc2c(Nc2cc3ccccc3cc2O)c1[N+](=O)[O-] | 100 | n | n | n
N#Cc1c(=O)c2nc(NCCCO)ncc2n2c(=O)c3ccccc3[nH]c12 | n | n | n | n
O=c1[nH]ncn2cccc12 | 100 | n | n | n
CCOC(=O)C1(CCCc2ccccc2)CCN(C(=O)Cc2nonc2C)CC1 | n | n | n | -6.7
COc1ccc(C(=O)NNC(=S)NC(=O)c2ccc(Cl)cc2)cc1 | 100 | n | n | n
CC(C)Oc1ccc(Cn2c(=O)sc3ccccc32)cc1 | 25 | n | n | n
CC1(C)CC[C@@]23CC[C@]4(C)[C@@](OC2=O)(C3C1)[C@H]1O[C@H]1C1[C@@]2(C)CC[C@H](O)C(C)(C)C2CC[C@]14C (some centres not stated) | n | n | n | x
Cc1nc(Cl)c(N=Cc2cccc([N+](=O)[O-])c2)c(Cl)n1 | n | n | n | n
COCCN(CC(=O)Nc1ccccc1C(F)(F)F)C(=O)/C=C/c1cc(Cl)c2c(c1)OCCO2 | x | x | x | n
NC(=O)c1ccsc1NC(=O)COC(=O)Cc1c[nH]c2ccccc12 | n | n | n | n
COc1cc(OC)cc(C(=O)NCC2CCCN(Cc3cccc(C(C)=O)c3)C2)c1 (configuration not stated) | n | n | n | n
Cc1occc1-c1nnc(SCC(=O)NCc2cccs2)n1CC1CCCO1 (configuration not stated) | x | x | x | -9.53
O=C(Nc1ncc([N+](=O)[O-])s1)c1ccccc1Br | 100 | n | n | n
O=C(Nc1ccc(Nc2ccncc2)cc1)c1ccc([N+](=O)[O-])cc1 | n | n | n | -6.08
CN(Cc1ccccc1)C(=O)COC(=O)COc1ccc(Cl)cc1 | x | x | x | n
O=C(NCc1cccnc1)c1cn(CCc2ccccc2)nn1 | 25 | n | n | n
COc1ccccc1CN1C[C@@H]2C[C@@H](C3=Cc4cccc(OC)c4OC3)N3CCC[C@@]23C1=O | n | n | n | -4.7
CCN(C(=O)c1ccc2c(c1)OCO2)C12CC3CC(CC(C3)C1)C2 | x | x | x | n
O=C(CN1C(=O)NC2(CCCCCCC2)C1=O)NCc1ccccc1 | x | x | x | n
SMILES | TMEM16A inh | CHT inh | CHT allo act | TMEM16A act
CN(c1ccccc1)S(=O)(=O)c1ccc(NC(=O)c2ccccc2)cc1 | n | n | n | n
CCOC(=O)c1cnc2ccc(OCC)cc2c1NCc1ccccc1 | 100 | n | n | n
COc1ccccc1CCC(=O)N1CCN(S(=O)(=O)c2cc(C(F)(F)F)ccc2Cl)CC1 | x | x | x | n
CCCCc1c(O)c2ccccc2[nH]c1=O | n | n | n | n
N#Cc1ccccc1OCCCN1CCC(Cc2ccccc2)CC1 | n | -8.98 | n | n
CCOc1ccc(C(=O)NCC(=O)NCCCSc2ccccc2)cc1OCC | n | n | n | n
Cc1ccc(-c2nn(-c3ccc(F)cc3)cc2C(=O)N2CCN(C3CCS(=O)(=O)C3)CC2)cc1 (configuration not stated) | x | x | x | -37.5
Cc1cccc(N2CCN(C(=O)CNC(=O)Cc3ccccc3)CC2)c1C | x | x | x | n
O=[N+]([O-])c1ccccc1S(=O)(=O)NCCC1=CCCCC1 | 25 | n | n | n
CCOC(=O)c1ccc(NC(=O)c2cccc(S(=O)(=O)N3CCN(C(C)=O)CC3)c2)cc1 | n | n | n | n
CCOc1ccc(C(=O)Nc2ccc3c(c2)OCCO3)cc1 | n | n | n | n
Cc1ccc(S(=O)(=O)Nc2ccccc2N2CCCCC2)cc1 | x | x | x | -20
N#CCSc1nnc2sc3ccccc3n12 | n | n | n | n
